These results are taken from ChEMBL document CHEMBL1961873, “Compounds: GSK PKIS; Assays: Nanosyn kinase panel” (2012).

For test [1], the target named is Protein kinase C gamma type (Homo sapiens) (UniProt P05129). Particulars: at 1 µM.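 Further: each value is an averaged percent inhibition of the enzyme.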
The target in test [2] is T1, Protein kinase C iota type (Homo sapiens) (UniProt P41743).
T1 sequence (whole entry): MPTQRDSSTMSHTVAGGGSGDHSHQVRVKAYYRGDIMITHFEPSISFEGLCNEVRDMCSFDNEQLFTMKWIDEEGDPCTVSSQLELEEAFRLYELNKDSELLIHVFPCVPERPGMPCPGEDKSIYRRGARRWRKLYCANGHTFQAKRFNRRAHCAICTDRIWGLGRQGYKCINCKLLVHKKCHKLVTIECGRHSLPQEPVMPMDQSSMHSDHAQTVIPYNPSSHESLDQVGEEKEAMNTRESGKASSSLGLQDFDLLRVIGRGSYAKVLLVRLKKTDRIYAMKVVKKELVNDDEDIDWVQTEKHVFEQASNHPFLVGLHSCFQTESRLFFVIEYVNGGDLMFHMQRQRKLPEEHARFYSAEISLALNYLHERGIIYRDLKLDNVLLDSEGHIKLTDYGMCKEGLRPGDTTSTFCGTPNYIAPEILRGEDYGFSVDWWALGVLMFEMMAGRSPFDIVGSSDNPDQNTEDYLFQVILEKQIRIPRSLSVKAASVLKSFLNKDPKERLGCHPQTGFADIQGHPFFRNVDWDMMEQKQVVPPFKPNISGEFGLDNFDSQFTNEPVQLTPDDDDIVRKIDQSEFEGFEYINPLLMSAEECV
The following applies: at 0.1 µM.

Test [3] addresses T1, Protein kinase C iota type (Homo sapiens). Particulars: at 1 µM.
The target of test [4] is Protein kinase C theta type (Homo sapiens) (UniProt Q04759). Particulars: at 0.1 µM.
Sequence of Protein kinase C theta type (Homo sapiens) (Q04759 whole entry, looked up): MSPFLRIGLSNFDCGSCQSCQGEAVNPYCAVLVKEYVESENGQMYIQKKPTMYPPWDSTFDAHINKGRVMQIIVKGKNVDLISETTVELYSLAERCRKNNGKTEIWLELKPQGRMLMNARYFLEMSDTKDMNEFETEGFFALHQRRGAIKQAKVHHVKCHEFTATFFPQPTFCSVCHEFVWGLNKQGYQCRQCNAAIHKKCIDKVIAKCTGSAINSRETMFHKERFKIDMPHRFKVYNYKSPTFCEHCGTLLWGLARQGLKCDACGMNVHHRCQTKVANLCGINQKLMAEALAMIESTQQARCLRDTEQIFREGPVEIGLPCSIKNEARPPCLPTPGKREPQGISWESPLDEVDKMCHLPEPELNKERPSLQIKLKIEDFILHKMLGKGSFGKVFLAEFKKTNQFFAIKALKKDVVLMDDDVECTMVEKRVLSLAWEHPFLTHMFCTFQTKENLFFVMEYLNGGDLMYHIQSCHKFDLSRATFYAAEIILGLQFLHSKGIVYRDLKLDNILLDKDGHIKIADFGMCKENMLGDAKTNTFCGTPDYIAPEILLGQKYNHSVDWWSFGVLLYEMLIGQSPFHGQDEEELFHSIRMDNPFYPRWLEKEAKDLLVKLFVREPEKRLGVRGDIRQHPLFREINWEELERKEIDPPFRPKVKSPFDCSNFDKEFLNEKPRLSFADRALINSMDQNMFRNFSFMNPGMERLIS
Test [5] has the same target. Particulars: at 1 µM.
Test [6] deals with Protein kinase C beta type (Homo sapiens) (UniProt P05771). The following applies: at 0.1 µM.
Sequence of Protein kinase C beta type (Homo sapiens) (P05771 2-671 limits assumed): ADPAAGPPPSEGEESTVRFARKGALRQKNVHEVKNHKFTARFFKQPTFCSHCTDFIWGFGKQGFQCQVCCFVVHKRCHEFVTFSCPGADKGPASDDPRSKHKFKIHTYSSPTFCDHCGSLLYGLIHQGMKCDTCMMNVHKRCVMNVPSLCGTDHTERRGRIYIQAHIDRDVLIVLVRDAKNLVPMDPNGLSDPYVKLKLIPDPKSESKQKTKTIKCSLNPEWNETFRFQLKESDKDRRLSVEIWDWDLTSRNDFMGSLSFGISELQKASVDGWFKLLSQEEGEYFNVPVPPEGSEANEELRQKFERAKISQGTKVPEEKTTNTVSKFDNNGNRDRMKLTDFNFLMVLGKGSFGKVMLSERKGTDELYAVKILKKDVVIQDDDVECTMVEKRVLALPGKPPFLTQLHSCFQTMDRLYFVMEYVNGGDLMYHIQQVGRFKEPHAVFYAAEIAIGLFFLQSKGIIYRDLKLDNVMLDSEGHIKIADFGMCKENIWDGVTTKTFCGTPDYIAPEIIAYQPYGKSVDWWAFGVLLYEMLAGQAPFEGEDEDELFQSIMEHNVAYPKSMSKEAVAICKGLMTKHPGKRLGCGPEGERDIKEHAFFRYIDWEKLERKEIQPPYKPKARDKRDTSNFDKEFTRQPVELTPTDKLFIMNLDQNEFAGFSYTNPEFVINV
The target is the same in test [7]. The following applies: at 1 µM.
Test [8] deals with T2, Serine/threonine-protein kinase D1 (Homo sapiens) (UniProt Q15139).
T2 sequence (whole entry): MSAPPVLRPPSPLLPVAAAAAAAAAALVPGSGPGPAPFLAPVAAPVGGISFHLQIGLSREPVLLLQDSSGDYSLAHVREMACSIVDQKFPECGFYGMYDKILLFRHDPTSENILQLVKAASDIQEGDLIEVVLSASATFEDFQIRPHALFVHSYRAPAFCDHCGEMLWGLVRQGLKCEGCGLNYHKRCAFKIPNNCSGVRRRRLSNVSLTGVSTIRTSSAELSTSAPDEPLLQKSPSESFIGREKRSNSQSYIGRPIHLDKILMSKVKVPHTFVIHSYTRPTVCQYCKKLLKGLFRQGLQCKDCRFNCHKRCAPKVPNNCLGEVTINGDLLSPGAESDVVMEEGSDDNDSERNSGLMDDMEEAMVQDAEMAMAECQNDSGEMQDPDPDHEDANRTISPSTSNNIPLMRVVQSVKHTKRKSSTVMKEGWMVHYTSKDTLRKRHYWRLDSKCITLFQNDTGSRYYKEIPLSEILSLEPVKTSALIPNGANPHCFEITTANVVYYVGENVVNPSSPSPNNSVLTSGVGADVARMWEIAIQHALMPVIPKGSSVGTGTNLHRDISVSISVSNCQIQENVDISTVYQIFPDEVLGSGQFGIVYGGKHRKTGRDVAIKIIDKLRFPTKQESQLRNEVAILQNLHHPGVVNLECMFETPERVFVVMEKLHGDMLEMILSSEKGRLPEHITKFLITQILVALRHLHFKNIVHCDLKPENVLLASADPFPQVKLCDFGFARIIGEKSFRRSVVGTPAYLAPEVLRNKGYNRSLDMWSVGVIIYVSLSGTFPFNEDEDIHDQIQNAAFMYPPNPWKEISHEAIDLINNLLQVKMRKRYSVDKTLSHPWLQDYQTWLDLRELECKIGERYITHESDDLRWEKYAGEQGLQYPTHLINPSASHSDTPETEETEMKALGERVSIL
Particulars: at 0.1 µM.

In test [9] the target is T2, Serine/threonine-protein kinase D1 (Homo sapiens). The following applies: at 1 µM.
Test [10] has as its target T3, Serine/threonine-protein kinase D2 (Homo sapiens) (UniProt Q9BZL6).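 Further: reported percent inhibition values are means, part of the GSK PKIS kinase panel screen.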
T3 sequence (whole entry): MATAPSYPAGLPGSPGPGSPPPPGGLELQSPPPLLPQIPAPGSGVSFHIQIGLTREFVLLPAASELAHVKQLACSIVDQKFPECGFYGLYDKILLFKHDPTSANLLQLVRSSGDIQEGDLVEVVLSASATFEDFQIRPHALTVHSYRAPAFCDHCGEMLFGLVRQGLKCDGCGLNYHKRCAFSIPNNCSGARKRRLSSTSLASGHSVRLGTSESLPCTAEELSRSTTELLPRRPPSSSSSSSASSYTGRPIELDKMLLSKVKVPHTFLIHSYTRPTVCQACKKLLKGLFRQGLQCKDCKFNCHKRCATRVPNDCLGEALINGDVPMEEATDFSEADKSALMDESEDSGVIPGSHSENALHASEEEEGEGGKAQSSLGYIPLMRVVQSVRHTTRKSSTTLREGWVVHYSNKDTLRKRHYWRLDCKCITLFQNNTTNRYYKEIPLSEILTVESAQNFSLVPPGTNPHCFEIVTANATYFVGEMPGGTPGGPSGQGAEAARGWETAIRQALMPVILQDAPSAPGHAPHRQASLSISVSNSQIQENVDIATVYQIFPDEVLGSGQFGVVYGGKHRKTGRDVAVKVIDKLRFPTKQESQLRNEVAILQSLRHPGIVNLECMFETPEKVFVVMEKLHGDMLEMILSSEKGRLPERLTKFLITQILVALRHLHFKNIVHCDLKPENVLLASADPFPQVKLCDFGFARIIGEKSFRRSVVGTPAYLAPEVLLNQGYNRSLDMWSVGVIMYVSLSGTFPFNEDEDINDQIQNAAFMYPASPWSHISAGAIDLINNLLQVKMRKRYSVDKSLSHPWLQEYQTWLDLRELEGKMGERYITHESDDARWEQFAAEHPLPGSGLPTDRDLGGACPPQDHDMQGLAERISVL
Particulars: at 0.1 µM.

Consider `CS(=O)(=O)Nc1cccc(-c2ccc3c(NC(=O)C4CC4)n[nH]c3c2)c1`, for which the inhibition (usually the change of the read-out against control, counted positive when it falls) in [1] was 1.59%; in test [2], 0.49%; in test [3], 0.91%; in test [4] it was -0.5%; in test [5] it was -0.76%; in test [6], -0.25%. Besides, the inhibition came out at 0.61% in test [7], 0.96% in test [8], 2.34% in test [9] and 2.1% in test [10].
Consider `NS(=O)(=O)c1ccc(NC=C2C(=O)Nc3ccc4ncsc4c32)cc1`, for which the inhibition was determined as 9.7% in test [1]; 2.56% in [2]; 5.28% in test [3]; 3.44% in test [4]; 11.8% in test [5]; 2.28% in test [6]. Further, the inhibition in [7] amounted to 6.13%; in test [8], 28.5%; in test [9], 78.4%; in [10], 21.3%.
With `Cc1cc(O)cc(C)c1/C=C/c1cncc(C(=O)N(C)C)c1`, the inhibition was found to be 4.07% in test [1]; 0.51% in [2]; 1.32% in test [3]; 0.96% in [4]; 0.78% in test [5]; 0.19% in test [6]. For the same compound, the inhibition in test [7] is 3%; in test [8] it was 1.61%; in [9], 2.79%; in test [10], -2.38%.
In the case of `c1ccc(Nc2ncc(-c3ccccc3)o2)cc1`, the inhibition worked out at 4.48% in test [1]; 1.64% in [2]; 0.9% in [3]; 1.93% in test [4]; 2.27% in test [5]; 1.46% in test [6]. The inhibition in test [7] stood at 2.63%; in test [8] it was 4.37%; in [9], 7.71%; in test [10], 4.47%.
For `COC(=O)Nc1nc2cc(Oc3ccc(NC(=O)Nc4cccc(Br)c4)cc3)ccc2[nH]1`, the inhibition in [1] is 0.29%; in test [2], 1.23%; in test [3], 0.06%; in [4], 1.7%; in test [5] it was 1.69%; in test [6] it was 0.71%. The inhibition in test [7] was 2.06%; in test [8], 2.15%; in [9], 4.31%; in [10], 4.58%.
Regarding `NS(=O)(=O)c1ccc(-c2cc3ccncc3cc2OCc2ccccc2)cc1`, the inhibition is 4.49% in [1]; 0.19% in [2]; 0.28% in test [3]; 1.18% in [4]; 2.98% in test [5]; 0.66% in test [6]. For the same compound, the inhibition was 1.74% in test [7], 2.19% in test [8], 2.75% in test [9] and 2.47% in test [10].
On to `Cc1ccc(Nc2ccnc(Nc3cccc(C(N)=O)c3)n2)cc1O`, for which the inhibition in test [1] is 16.4%; in [2], 1.56%; in [3], -0.31%; in test [4], 0.93%; in [5] it was 2.94%; in test [6], 1.81%. Besides, the inhibition was 8.28% in test [7], -0.94% in test [8], 12.1% in test [9] and -0.15% in test [10].
`O=C1Nc2ccc(-c3cccnc3)cc2C1=Cc1cc(Br)c(O)c(Br)c1`: the inhibition in test [1] was 6.29%; in test [2], 1.6%; in [3] it was 3.35%; in [4], 1.77%; in test [5], 2.57%; in test [6] it was 0.86%. For the same compound, the inhibition was determined as 1.44% in test [7], 2.94% in test [8], 4.25% in test [9] and 3.88% in test [10].
With `Cc1ccc2c(-c3ccnc(Nc4ccc5c(c4)OCCO5)n3)c(-c3ccc(C(F)(F)F)cc3)nn2n1`, the inhibition in test [1] was 3.76%; in test [2], 0.29%; in test [3], 1.15%; in test [4], 1.61%; in [5], 2.73%; in [6], 0.24%. In addition, the inhibition is 2.06% in [7], 1.11% in test [8], 3.32% in test [9] and 2.13% in [10].
With `COC(=O)c1cncc(/C=C/c2c(C)cc(O)cc2C)c1`, the inhibition is 3.93% in test [1]; 2.79% in test [2]; 0.49% in test [3]; 2.55% in test [4]; 3.44% in test [5]; -1.36% in [6]. The inhibition in test [7] came to 2.82%; in test [8] it was 3.37%; in test [9] it was 5%; in test [10], 3.87%.
